# Assay results from article PMC11062922 (Nature Chemical Biology, 2023).
# Like-named read-outs stand apart in the source and are kept apart here.
# Key:
# FLT4 = details: read-out: apparent Kd, n = 1
# IRAK4 = details: read-out: apparent Kd, n = 1
# [1] = compound concentrations:100 nM and 1000 nM (sheet 'Lestaurtinib' of Supplementary Table 1),run:Lestaurtinib_02364_R3,Plate:MR002
# [2] = compound concentrations:100 nM and 1000 nM (sheet 'Lestaurtinib' of Supplementary Table 1),run:Lestaurtinib_02381_R1,Plate:MR004
# [3] = compound concentrations:100 nM and 1000 nM (sheet 'Lestaurtinib' of Supplementary Table 1),run:Lestaurtinib_02381_R2,Plate:MR004
# [4] = compound concentrations:100 nM and 1000 nM (sheet 'Lestaurtinib' of Supplementary Table 1),run:Lestaurtinib_02407_R2,Plate:MR005
# [5] = compound concentrations:100 nM and 1000 nM (sheet 'Lestaurtinib' of Supplementary Table 1),run:Lestaurtinib_02422_R1,Plate:MR006
# [6] = compound concentrations:100 nM and 1000 nM (sheet 'Lestaurtinib' of Supplementary Table 1),run:Lestaurtinib_02437_R2,Plate:MR007
# [7] = compound concentrations:100 nM and 1000 nM (sheet 'Lestaurtinib' of Supplementary Table 1),run:Lestaurtinib_02438_R1,Plate:MR008
substance,measurement,setting,value
Lestaurtinib,potency estimated from few doses,FLT4; [1],199 nM
same,potency estimated from few doses,"FLT4; compound concentrations:100 nM and 1000 nM (sheet 'Lestaurtinib' of Supplementary Table 1),run:Lestaurtinib_02367_R2,Plate:MR003",462 nM
same,potency estimated from few doses,"FLT4; compound concentrations:100 nM and 1000 nM (sheet 'Lestaurtinib' of Supplementary Table 1),run:Lestaurtinib_02367_R3,Plate:MR003",74.5 nM
same,potency estimated from few doses,FLT4; [2],202 nM
same,potency estimated from few doses,FLT4; [3],158 nM
same,potency estimated from few doses,FLT4; [4],157 nM
same,potency estimated from few doses,FLT4; [5],289 nM
same,potency estimated from few doses,"FLT4; compound concentrations:100 nM and 1000 nM (sheet 'Lestaurtinib' of Supplementary Table 1),run:Lestaurtinib_02422_R2,Plate:MR006",26 nM
same,potency estimated from few doses,"FLT4; compound concentrations:100 nM and 1000 nM (sheet 'Lestaurtinib' of Supplementary Table 1),run:Lestaurtinib_02437_R1,Plate:MR007",520 nM
same,potency estimated from few doses,FLT4; [6],1240 nM
same,potency estimated from few doses,FLT4; [7],25.6 nM
same,potency estimated from few doses,"FLT4; compound concentrations:100 nM and 1000 nM (sheet 'Lestaurtinib' of Supplementary Table 1),run:Lestaurtinib_02443_R3,Plate:MR009",154 nM
same,potency estimated from few doses,"FLT4; compound concentrations:100 nM and 1000 nM (sheet 'Lestaurtinib' of Supplementary Table 1),run:Lestaurtinib_02473_R1,Plate:MR010",310 nM
same,potency estimated from few doses,"FLT4; compound concentrations:100 nM and 1000 nM (sheet 'Lestaurtinib' of Supplementary Table 1),run:Lestaurtinib_02473_R2,Plate:MR010",316 nM
same,potency estimated from few doses,"FLT4; compound concentrations:100 nM and 1000 nM (sheet 'Lestaurtinib' of Supplementary Table 1),run:Lestaurtinib_02482_R3,Plate:MR011",229 nM
same,potency estimated from few doses,"FLT4; compound concentrations:100 nM and 1000 nM (sheet 'Lestaurtinib' of Supplementary Table 1),run:Lestaurtinib_02487_R2,Plate:MR012",131 nM
same,potency estimated from few doses,"FLT4; compound concentrations:100 nM and 1000 nM (sheet 'Lestaurtinib' of Supplementary Table 1),run:Lestaurtinib_02566_R1,Plate:MR014",1590 nM
same,potency estimated from few doses,"FLT4; compound concentrations:100 nM and 1000 nM (sheet 'Lestaurtinib' of Supplementary Table 1),run:Lestaurtinib_02566_R2,Plate:MR014",90.7 nM
same,potency estimated from few doses,"FLT4; compound concentrations:100 nM and 1000 nM (sheet 'Lestaurtinib' of Supplementary Table 1),run:Lestaurtinib_02566_R3,Plate:MR014",77.7 nM
same,potency estimated from few doses,"FLT4; compound concentrations:100 nM and 1000 nM (sheet 'Lestaurtinib' of Supplementary Table 1),run:Lestaurtinib_02577_R2,Plate:MR016",225 nM
same,potency estimated from few doses,"FLT4; compound concentrations:100 nM and 1000 nM (sheet 'Lestaurtinib' of Supplementary Table 1),run:Lestaurtinib_02577_R3,Plate:MR016",160 nM
same,potency estimated from few doses,"FLT4; compound concentrations:100 nM and 1000 nM (sheet 'Lestaurtinib' of Supplementary Table 1),run:Lestaurtinib_02584_R1,Plate:MR017",396 nM
same,potency estimated from few doses,"FLT4; compound concentrations:100 nM and 1000 nM (sheet 'Lestaurtinib' of Supplementary Table 1),run:Lestaurtinib_02584_R2,Plate:MR017",124 nM
same,potency estimated from few doses,"FLT4; compound concentrations:100 nM and 1000 nM (sheet 'Lestaurtinib' of Supplementary Table 1),run:Lestaurtinib_02584_R3,Plate:MR017",434 nM
same,potency estimated from few doses,"FLT4; compound concentrations:100 nM and 1000 nM (sheet 'Lestaurtinib' of Supplementary Table 1),run:Lestaurtinib_02601_R1,Plate:MR018",286 nM
same,potency estimated from few doses,"FLT4; compound concentrations:100 nM and 1000 nM (sheet 'Lestaurtinib' of Supplementary Table 1),run:Lestaurtinib_02601_R2,Plate:MR018",202 nM
same,potency estimated from few doses,"FLT4; compound concentrations:100 nM and 1000 nM (sheet 'Lestaurtinib' of Supplementary Table 1),run:Lestaurtinib_02601_R3,Plate:MR018",86 nM
same,potency estimated from few doses,"FLT4; compound concentrations:100 nM and 1000 nM (sheet 'Lestaurtinib' of Supplementary Table 1),run:Lestaurtinib_02606_R3,Plate:MR019",231 nM
same,potency estimated from few doses,"FLT4; compound concentrations:100 nM and 1000 nM (sheet 'Lestaurtinib' of Supplementary Table 1),run:Lestaurtinib_02624_R1,Plate:MR020",358 nM
same,potency estimated from few doses,"FLT4; compound concentrations:100 nM and 1000 nM (sheet 'Lestaurtinib' of Supplementary Table 1),run:Lestaurtinib_02624_R2,Plate:MR020",135 nM
same,potency estimated from few doses,"FLT4; compound concentrations:100 nM and 1000 nM (sheet 'Lestaurtinib' of Supplementary Table 1),run:Lestaurtinib_02624_R3,Plate:MR020",359 nM
same,potency estimated from few doses,"FLT4; compound concentrations:100 nM and 1000 nM (sheet 'Lestaurtinib' of Supplementary Table 1),run:Lestaurtinib_02724_R2,Plate:MR021",319 nM
same,potency estimated from few doses,"FLT4; compound concentrations:100 nM and 1000 nM (sheet 'Lestaurtinib' of Supplementary Table 1),run:Lestaurtinib_02741_R2,Plate:MR023",701 nM
same,potency estimated from few doses,"FLT4; compound concentrations:100 nM and 1000 nM (sheet 'Lestaurtinib' of Supplementary Table 1),run:Lestaurtinib_02748_R1,Plate:MR024",330 nM
same,potency estimated from few doses,"FLT4; compound concentrations:100 nM and 1000 nM (sheet 'Lestaurtinib' of Supplementary Table 1),run:Lestaurtinib_02748_R2,Plate:MR024",521 nM
same,potency estimated from few doses,"FLT4; compound concentrations:100 nM and 1000 nM (sheet 'Lestaurtinib' of Supplementary Table 1),run:Lestaurtinib_02748_R3,Plate:MR024",161 nM
same,potency estimated from few doses,"FLT4; compound concentrations:100 nM and 1000 nM (sheet 'Lestaurtinib' of Supplementary Table 1),run:Lestaurtinib_02752_R1,Plate:MR025",310 nM
same,potency estimated from few doses,"FLT4; compound concentrations:100 nM and 1000 nM (sheet 'Lestaurtinib' of Supplementary Table 1),run:Lestaurtinib_02752_R3,Plate:MR025",254 nM
same,potency estimated from few doses,"FLT4; compound concentrations:100 nM and 1000 nM (sheet 'Lestaurtinib' of Supplementary Table 1),run:Lestaurtinib_02765_R2,Plate:MR026",162 nM
same,potency estimated from few doses,"FLT4; compound concentrations:100 nM and 1000 nM (sheet 'Lestaurtinib' of Supplementary Table 1),run:Lestaurtinib_02765_R3,Plate:MR026",400 nM
same,potency estimated from few doses,"FLT4; compound concentrations:100 nM and 1000 nM (sheet 'Lestaurtinib' of Supplementary Table 1),run:Lestaurtinib_02766_R1,Plate:MR027",350 nM
same,potency estimated from few doses,"FLT4; compound concentrations:100 nM and 1000 nM (sheet 'Lestaurtinib' of Supplementary Table 1),run:Lestaurtinib_02766_R3,Plate:MR027",237 nM
same,potency estimated from few doses,"FLT4; compound concentrations:100 nM and 1000 nM (sheet 'Lestaurtinib' of Supplementary Table 1),run:Lestaurtinib_02768_R1,Plate:MR028",180 nM
same,potency estimated from few doses,"FLT4; compound concentrations:100 nM and 1000 nM (sheet 'Lestaurtinib' of Supplementary Table 1),run:Lestaurtinib_02768_R2,Plate:MR028",389 nM
same,potency estimated from few doses,"FLT4; compound concentrations:100 nM and 1000 nM (sheet 'Lestaurtinib' of Supplementary Table 1),run:Lestaurtinib_02768_R3,Plate:MR028",493 nM
same,potency estimated from few doses,"FLT4; compound concentrations:100 nM and 1000 nM (sheet 'Lestaurtinib' of Supplementary Table 1),run:Lestaurtinib_02795_R1,Plate:MR022",391 nM
same,potency estimated from few doses,"FLT4; compound concentrations:100 nM and 1000 nM (sheet 'Lestaurtinib' of Supplementary Table 1),run:Lestaurtinib_02795_R2,Plate:MR022",229 nM
same,potency estimated from few doses,"FLT4; compound concentrations:100 nM and 1000 nM (sheet 'Lestaurtinib' of Supplementary Table 1),run:Lestaurtinib_02795_R3,Plate:MR022",297 nM
same,potency estimated from few doses,"FLT4; compound concentrations:100 nM and 1000 nM (sheet 'Lestaurtinib' of Supplementary Table 1),run:Lestaurtinib_02802_R1,Plate:MR029",183 nM
same,potency estimated from few doses,"FLT4; compound concentrations:100 nM and 1000 nM (sheet 'Lestaurtinib' of Supplementary Table 1),run:Lestaurtinib_02896_R1,Plate:MR030",159 nM
same,potency estimated from few doses,"FLT4; compound concentrations:100 nM and 1000 nM (sheet 'Lestaurtinib' of Supplementary Table 1),run:Lestaurtinib_02896_R2,Plate:MR030",151 nM
same,potency estimated from few doses,"FLT4; compound concentrations:100 nM and 1000 nM (sheet 'Lestaurtinib' of Supplementary Table 1),run:Lestaurtinib_02896_R3,Plate:MR030",372 nM
same,potency estimated from few doses,"FLT4; compound concentrations:100 nM and 1000 nM (sheet 'Lestaurtinib' of Supplementary Table 1),run:Lestaurtinib_03172_R3,Plate:MR031",131 nM
same,potency estimated from few doses,"FLT4; compound concentrations:100 nM and 1000 nM (sheet 'Lestaurtinib' of Supplementary Table 1),run:Lestaurtinib_03252_R1,Plate:MR032",229 nM
same,potency estimated from few doses,"FLT4; compound concentrations:100 nM and 1000 nM (sheet 'Lestaurtinib' of Supplementary Table 1),run:Lestaurtinib_03252_R2,Plate:MR032",76.2 nM
same,potency estimated from few doses,"FLT4; compound concentrations:100 nM and 1000 nM (sheet 'Lestaurtinib' of Supplementary Table 1),run:Lestaurtinib_03260_R1,Plate:MR033",162 nM
same,potency estimated from few doses,"FLT4; compound concentrations:100 nM and 1000 nM (sheet 'Lestaurtinib' of Supplementary Table 1),run:Lestaurtinib_03260_R3,Plate:MR033",388 nM
same,potency estimated from few doses,"IRAK4; compound concentrations:100 nM and 1000 nM (sheet 'Lestaurtinib' of Supplementary Table 1),run:Lestaurtinib_02339_R2,Plate:MR001",146 nM
same,potency estimated from few doses,"IRAK4; compound concentrations:100 nM and 1000 nM (sheet 'Lestaurtinib' of Supplementary Table 1),run:Lestaurtinib_02339_R3,Plate:MR001",62 nM
same,potency estimated from few doses,"IRAK4; compound concentrations:100 nM and 1000 nM (sheet 'Lestaurtinib' of Supplementary Table 1),run:Lestaurtinib_02364_R1,Plate:MR002",77.8 nM
same,potency estimated from few doses,IRAK4; [1],95 nM
same,potency estimated from few doses,IRAK4; [2],93.9 nM
same,potency estimated from few doses,IRAK4; [3],76.7 nM
same,potency estimated from few doses,"IRAK4; compound concentrations:100 nM and 1000 nM (sheet 'Lestaurtinib' of Supplementary Table 1),run:Lestaurtinib_02381_R3,Plate:MR004",65.8 nM
same,potency estimated from few doses,"IRAK4; compound concentrations:100 nM and 1000 nM (sheet 'Lestaurtinib' of Supplementary Table 1),run:Lestaurtinib_02407_R1,Plate:MR005",69.8 nM
same,potency estimated from few doses,IRAK4; [4],55.3 nM
same,potency estimated from few doses,"IRAK4; compound concentrations:100 nM and 1000 nM (sheet 'Lestaurtinib' of Supplementary Table 1),run:Lestaurtinib_02407_R3,Plate:MR005",85.3 nM
same,potency estimated from few doses,IRAK4; [5],136 nM
same,potency estimated from few doses,"IRAK4; compound concentrations:100 nM and 1000 nM (sheet 'Lestaurtinib' of Supplementary Table 1),run:Lestaurtinib_02422_R3,Plate:MR006",131 nM
same,potency estimated from few doses,IRAK4; [6],140 nM
same,potency estimated from few doses,IRAK4; [7],79.9 nM
same,potency estimated from few doses,"IRAK4; compound concentrations:100 nM and 1000 nM (sheet 'Lestaurtinib' of Supplementary Table 1),run:Lestaurtinib_02443_R1,Plate:MR009",113 nM
